Measured values reported in PubChem BioAssay AID1650 (Southern Research Specialized Biocontainment Screening …, 2009).
Potency and affinity values are given separately. Unmarked numbers belong to inactive results. The rule behind the calls is not given here.

Experiment: mammalian cell viability reduction – secondary assay, cytotoxicity control for West Nile virus antiviral project, dose response (AID 1650)
Conditions: Mammalian host cell viability, cytotoxicity counter-screen; series mostly up to 10 µM; viability: at the top concentration
In the case of COc1cccc2sc3ccc(NCCC4CCCN4C)cc3c(=O)c12 (stereo not given), the “viability” value is reported as 82.8% [at 20 µM]. With COc1ccc(N2CCN(c3oc(-c4ccc(OC)c(OC)c4)nc3C#N)CC2)cc1 the “viability” value was 84.2%. In the case of CCN(CC)CCCNc1oc(-c2cccc(Cl)c2)nc1C#N, the “viability” value is reported as 78% [at 20 µM]. In the case of CCN1CCN(c2cc(C)c3cc(NC(=S)N4CC(C)CC(C)C4)ccc3n2)CC1 (stereo not given), the “viability” value is reported as 79.7%. In the case of CCOc1ccc(NC(=O)c2c(NC(=O)CN3CCN(C)CC3)sc3c2CCC3)cc1, the “viability” value is reported as 77%. With CCOc1ccc2nc(N3CCCC(C(=O)NCCCN4CC(C)CC(C)C4)C3)sc2c1 (stereo not given) the “viability” value was 82.6%. In the case of Cn1c(N)c(C(=O)CSc2nc3ccccc3c(=O)n2CCCN2CCOCC2)c(=O)n(C)c1=O, the “viability” value is reported as 87.8%. For O=[N+]([O-])c1cncc([N+](=O)[O-])c1Nc1cccc(O)c1, the “viability” value was 82.8%. With CCCCN(CC)CCCNC(=S)Nc1ccc2nc(N3CCN(CC)CC3)cc(C)c2c1 the “viability” value was 80%. With CCN(CC)CCC(c1cc(OC)c(OC)c(OC)c1)c1c(OC)cc(OC)c2c(-c3ccccc3)cc(=O)oc12 (stereo not given) the “viability” value was 80.3% [at 20 µM]. With CCOc1ccc2nc(N3CCCC(C(=O)NCCCN4C(C)CCCC4C)C3)sc2c1 (stereo not given) the “viability” value was 86.3% [at 20 µM]. With O=[N+]([O-])c1ccc(COc2ccc(-c3[nH]ncc3-c3ccc(Cl)cc3)c(O)c2)cc1 the “viability” value was 82.4%. For CCN(CC)S(=O)(=O)c1cc(C(=O)Nc2cc(Cl)ccc2N2CCN(C)CC2)ccc1Cl, the “viability” value was 82.8%. In the case of CCN1CCN(CCCNC(=O)c2ccc3c(Cl)c4c(nc3c2)CCCC4)CC1, the “viability” value is reported as 86.8%. With CCOC(=O)c1c(CN2CCN(C)CC2)n(C)c2cc(Br)c(OC)cc12 the “viability” value was 75.1% [at 20 µM]. For CCOC(=O)N1CCC(N2C(=O)c3ccccc3C2Nc2cc(C)cc(C)c2)CC1 (stereo not given), the “viability” value was 84.1% [at 20 µM]. In the case of CCOC(=O)c1cn(CC(=O)Nc2ccc(C(C)C)cc2)nn1, the “viability” value is reported as 88.6%. In the case of Cc1ccc(NC2=C/C(=N/S(=O)(=O)c3cccs3)c3ccccc3C2=O)cc1, the “viability” value is reported as 78.3% [at 20 µM]. In the case of CCCCOC(=O)Cn1c2ccc(OC)cc2c2nc3ccccc3nc21, the “viability” value is reported as 80.7% [at 20 µM]. With COc1ccc(-c2cc(-c3ccc(OC)cc3)nc(-c3ccc4c(c3)NC(=O)CO4)c2)cc1 the “viability” value was 79.2% [at 20 µM]. In the case of COCCn1c(SCC(=O)Nc2nnc(C)s2)nnc1-c1ccncc1, the “viability” value is reported as 94% [at 20 µM]. For N#Cc1ncc(-c2ccc3c(c2)OCCOCCOCCOCCOCCO3)nc1C#N, the “viability” value was 86.6%. For Cc1ccccc1C(=O)c1cccn1CC(=O)NCCN1CCN(c2cccc(C)c2C)CC1, the “viability” value was 70.8% [at 20 µM]. In the case of O=C(CSc1nc2ccccc2c(=O)n1-c1ccc(F)cc1)Nc1ccc2c(c1)CCC2, the “viability” value is reported as 73.5% [at 20 µM]. For COC(=O)c1ccc(C(=O)Nc2cc(Cl)ccc2Cl)cc1NC(=O)c1ccccc1C, the “viability” value was 72.5% [at 20 µM]. For CN(C)CCNc1ncnc2c1sc1nc(N3CCCC3)c3c(c12)CC(C)(C)OC3, the “viability” value was 75.1% [at 20 µM]. With O=C(CCN1C(=O)/C(=C/c2ccccc2F)SC1=S)NCCc1ccc(O)cc1 the “viability” value was 80.4% [at 20 µM]. With Cc1ccc(OCC(=O)c2cc(C)c(C)cc2C)c([N+](=O)[O-])n1 the “viability” value was 92.3% [at 20 µM]. With CCN(CC)CCNC(=O)c1ccc(NC(=O)C2CCN(c3ncnc4sc(C)c(C)c34)CC2)cc1 the “viability” value was 81.7%. With CCCCCCc1c(C)nc(-n2[nH]c(C)c(CCO)c2=O)[nH]c1=O the “viability” value was 89.1%. In the case of OC(COc1ccc(CNCCc2ccc(C(F)(F)F)cc2)cc1)CN1CCCCC1 (stereo not given), the “viability” value is reported as 91.1%. For COc1ccc(CCNC(=O)COc2ccc(S(=O)(=O)NCC(C)C)cc2Cl)cc1OC, the “viability” value was 84.8%. For CN(C)CCCNc1ncnc2c1c(-c1ccccc1)cn2-c1ccccc1, the “viability” value was 74.4%. In the case of O=C(NC1CCCC1)C(c1ccncc1)N(Cc1ccccc1)C(=O)c1ccc(-c2ccccc2)[nH]1 (stereo not given), the “viability” value is reported as 88.5% [at 20 µM]. In the case of COc1ccc(/C=C2\SC(=S)N(CCC(=O)NCCc3ccc(O)cc3)C2=O)cc1, the “viability” value is reported as 79.8% [at 20 µM]. For OCCN(CCO)CC(O)COc1ccc(C23CC4CC(CC(C4)C2)C3)cc1 (stereo not given), the “viability” value was 90.3%. With Brc1ccc2c(c1)CN1CCCC1=N2 the “viability” value was 81.5%. In the case of CN1CCCC(n2nc(Cc3ccc(Cl)cc3)c3ccccc3c2=O)CC1 (stereo not given), the “viability” value is reported as 83.8%. For CCCCN(C)CCNC(=S)Nc1ccc2nc(N3CCN(CC)CC3)cc(C)c2c1, the “viability” value was 83.8%. With CCOC(=O)C(=Cc1ccc(F)cc1)C(=O)OCC the “viability” value was 73.7%.
